TbREL1 inh: TbREL1 RNA ligase inhibitors, primary screen, biochemical, FRET fluorescence. RNA-editing ligase 1, mitochondrial (Trypanosoma brucei brucei), P86926. actives 0.49% (n = 89,000). inhibition, % at 9.66 µM. TbREL1 RNA ligation;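 active means inhibition above the mean inhibition across all screened compounds plus 3 SD, cut at about 11% in these data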;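 further: 0% = plate median of test wells and 100% = NSC42067 control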
Target sequence (P86926 whole entry, looked up): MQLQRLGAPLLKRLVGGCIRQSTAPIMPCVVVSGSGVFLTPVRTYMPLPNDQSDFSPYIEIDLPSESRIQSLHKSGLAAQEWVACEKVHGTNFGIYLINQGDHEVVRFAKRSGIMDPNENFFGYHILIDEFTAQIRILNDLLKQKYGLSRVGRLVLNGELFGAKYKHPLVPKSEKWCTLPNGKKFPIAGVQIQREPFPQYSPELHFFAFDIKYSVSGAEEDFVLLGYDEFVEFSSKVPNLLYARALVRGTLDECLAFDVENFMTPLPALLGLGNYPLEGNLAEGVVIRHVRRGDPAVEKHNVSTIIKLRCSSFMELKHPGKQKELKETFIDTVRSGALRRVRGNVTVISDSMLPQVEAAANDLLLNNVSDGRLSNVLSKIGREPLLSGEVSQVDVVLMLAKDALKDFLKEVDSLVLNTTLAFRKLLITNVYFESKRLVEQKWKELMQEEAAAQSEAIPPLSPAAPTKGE
TbREL1 confirm: TbREL1 RNA ligase inhibitors, confirmation, biochemical, FRET fluorescence, triplicate. shares compounds with TbREL1 inh. inhibition, % at 9.66 µM. actives 37% (n = 390). TbREL1 RNA ligation;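 active means mean inhibition across replicates above a set limit taken from the earlier primary screen, cut at about 11% in these data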;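 further: 0% = REL1 with substrate and DMSO and 100% = REL1 plus control inhibitor NSC42067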
Starred values were filed as active, the others as inactive; . = not tested or not shown. The entries come from a sample that favours hits as a whole.

SMILES	TbREL1 inh	TbREL1 confirm
CC(C)(C)OC(=O)N1CCC(N[C@@H](Cc2ccccc2)C(=O)NCCc2c[nH]c3ccccc23)(C(=O)NC2CCCCC2)CC1	-5.3	.
Cc1nc2ccc(S(=O)(=O)NCC(=O)NCc3ccccc3Cl)cc2s1	-0.1	.
CC(C)CN1C(=O)N2CCc3ccccc3C2CS1(=O)=O (stereo not drawn)	3.8	.
C[C@@H]1[C@@H](O)C[C@@]2(C[C@H](O)c3cc(F)ccc3O2)O[C@H]1c1ccccc1Cl	-0.4	.
COc1ccc(-c2nnc(SCC(=O)Nc3ccc(S(=O)(=O)Nc4cc(C)nc(C)n4)cc3)n2-c2ccc(OC)cc2)cc1	0.2	.
Cn1c(=O)cc(OCCCC(=O)Nc2cc(-c3ccncc3)ccn2)c2ccccc21	-0.1	.
C[C@H]1[C@@H](O)CC[C@@]23CCCN2C(=O)CCC[C@@H]13	-3.5	.
COc1ccc(CN(CCN2CCOCC2)C(=O)c2ccccc2C)cc1OC	-3.5	.
COc1ccc(/C=N/Nc2nc(-c3ccc(Cl)cc3)cc(C(F)(F)F)n2)cc1OC	-2.4	.
O=C(NCCC1=CCCCC1)C1CCN(S(=O)(=O)c2ccccc2[N+](=O)[O-])CC1	-3.8	.
CC(C)Cc1ccc(C(C)C(N)=NCCc2ccccc2)cc1 (stereo not drawn)	12.4*	12.5*
CC(C)(C)C(=O)Nc1nnc(SCc2cccc(F)c2)s1	5.0	.
COC(=O)C1=C(C)N(Cc2ccccc2C(F)(F)F)C(=NCc2ccc(OC)cc2)NC1c1cccc(F)c1 (stereo not drawn)	14.3*	19.0*
Cc1cc(NS(=O)(=O)c2ccc(NC(=O)CSc3nnc(-c4ccco4)n3-c3ccc(Cl)cc3)cc2)nc(C)n1	-1.7	.
C#CCOCCOCCOCCNc1nc(N2CCN(C(=O)Cn3cc(CCCN=C(N)N)nn3)CC2)nc(N2CCN(C(=O)[C@H]([C@@H](C)O)n3cc(CCCCN)nn3)CC2)n1	2.8	.
CC1(Cc2ccccc2OC(F)(F)F)C(=O)Nc2ccc(-c3ccsc3)cc21 (stereo not drawn)	4.3	.
CS(=O)(=O)c1ccc(C(=O)Nc2nc(-c3ccco3)c(-c3ccco3)s2)cc1	82.2*	6.3
COC(=O)c1ccc(N2C(=O)CC(Sc3n[nH]c(C)n3)C2=O)cc1 (stereo not drawn)	3.2	.
Cc1nc(S/C(=C/c2ccc(-c3ccc(C(=O)O)cc3)o2)C(=O)O)n[nH]1	20.8*	16.9*
CCCCN(C)C(=O)CN1C(=O)C2CCCCN2C(=O)c2ccccc21 (stereo not drawn)	6.2	.
O=C(Cn1cnc2ccccc2c1=O)N1CCN(Cc2ccc(F)cc2)CC1	-0.9	.
COCCCNC(=O)Cn1nc(Cc2ccncc2)c2ccccc2c1=O	0.8	.
CC(=O)N1CCc2c1cccc2S(=O)(=O)NC(CC(C)C)C(=O)Nc1ccc(Cl)c(Cl)c1 (stereo not drawn)	-1.8	.
CCN(CC)C(=O)Cn1c2ccccc2c2nc3n(c(=O)c21)CCS3	-3.0	.
CCn1c2ccccc2c2cc(C=NNC(=O)CSc3nc4ccccc4c(=O)n3-c3ccccc3)ccc21	2.9	.
SMILES	TbREL1 inh	TbREL1 confirm
COc1ccc(-c2cnnc(N/N=C/c3ccc(OC)c(OC)c3)n2)cc1	11.1*	-1.5
Cc1ccccc1NC(=S)N(CCN(C)C)C(C)c1ccccn1 (stereo not drawn)	13.7*	2.9
O=C(Nc1ccc2c(c1)OCO2)O[C@@H]1CC[C@@]23CCCN2C(=O)CCC[C@H]3C1	-2.7	.
CS(=O)(=O)N1c2ccccc2C[C@H]1Cc1cc2ccccc2o1	12.2*	-0.6
C=CCN=C1NC(c2ccc(F)cc2)C(C(=O)OC)=C(C)N1Cc1ccccc1C(F)(F)F (stereo not drawn)	13.5*	13.9*
C[C@@H]1C=CCCO[C@]12C(=O)Nc1ccccc12	0.0	.
COc1cc2c(cc1NC(=O)CSc1nnc(-c3ccccc3F)n1-c1ccc(C)cc1)oc1ccccc12	-1.1	.
c1ccc(C[C@H]2CNCCN2CCCCC2CCCCC2)cc1	6.0	.
COC(=O)c1cc(NC(=O)C(C)c2ccc(CC(C)C)cc2)ccc1O (stereo not drawn)	0.8	.
Cc1n[nH]c(C)c1S(=O)(=O)NCCc1c[nH]c2ccccc12	0.9	.
O=C(Nc1ccc(C(O)(C(F)(F)F)C(F)(F)F)cc1)c1ccc(Cl)cc1	3.9	.
CCC(C(=O)O)N1C(=O)/C(=C/c2cccn2C)SC1=S (stereo not drawn)	0.8	.
O=C(NCc1cccs1)C1CCN(S(=O)(=O)c2ccc([N+](=O)[O-])cc2)CC1	-1.3	.
CCc1ccc(OCCNc2cc(N3CCNC(C)C3)ccc2[N+](=O)[O-])cc1 (stereo not drawn)	12.4*	8.8
CCCC/C=C1/[C@H](CC)N(C)C2=N[C@@H](c3ccccc3)CC(=O)N21	-2.7	.
CS(=O)(=O)N1CCN(S(=O)(=O)c2ccccc2[N+](=O)[O-])CC1	2.5	.
CC(=O)NC(Cc1ccc2c(c1)OCO2)C(=O)N1CCCC1 (stereo not drawn)	0.7	.
Cc1occc1-c1nnc(SCC(=O)N[C@@H]2CCc3ccccc32)n1-c1ccccc1	-3.5	.
CCCCc1ccc2nc(NC(=O)c3cccs3)sc2c1	4.5	.
COc1cc2c(cc1OC)-c1cc(NCc3ccccn3)nc(=O)n1CC2	21.3*	22.5*
CN(C)[C@@H]1CCN(c2cccc3c2S(=O)(=O)N(C2CC2)CCCO3)C1	3.7	.
CN(C(=O)COC(=O)c1cccs1)c1c(N)n(Cc2ccccc2)c(=O)[nH]c1=O	-1.1	.
Cc1nc2c(C)[n+](CC(=O)c3ccccc3)ccc2n1C	1.9	.
CN1CCCN(S(=O)(=O)c2ccc3c(c2)n(C)c(=O)c(=O)n3C)CC1	-0.5	.
Cc1cn(CC(=O)N[C@H](C)c2cccc3ccccc23)c(=O)[nH]c1=O	-0.6	.
SMILES	TbREL1 inh	TbREL1 confirm
COc1ccc(N/C(=C\C(=O)c2ccccc2)c2ccccc2)cc1OC	-1.9	.
O=S(=O)(c1cccs1)N1CCN(c2cccc(Cl)c2)CC1	3.3	.
c1ccc(-c2ccccc2OCCOCCN2CCCCC2)cc1	2.6	.
O=C(NCc1cccc(Cl)c1)O[C@H]1CC[C@@]23CCCN2C(=O)CCC[C@H]3C1	-3.4	.
CCOC(=O)c1nn(-c2ccc(C)cc2)c(=O)c2c(N)scc12	1.0	.
O=S(=O)(Nc1nc(-c2ccco2)c(-c2ccco2)s1)c1ccc(F)cc1F	30.6*	-0.5
COc1cc2c(cc1NC(=O)CSc1nnc(-c3cccnc3)n1-c1ccc(Br)cc1)oc1ccccc12	11.5*	5.6
Oc1cc2c(cc1O)[C@H]1c3ccc(O)c(O)c3OC[C@@]1(O)C2	21.0*	62.2*
CCOc1cc(/C=N/Nc2nncc(-c3ccccc3)n2)ccc1O	-0.3	.
O=S(=O)(c1cc(C(F)(F)F)ccc1Cl)N1CCN(c2ncnc3ccccc23)CC1	-2.0	.
Nc1ncc(CCN2CCOCC2)c(-c2ccc(F)cc2)n1	14.6*	1.8
NC(=O)[C@H]1CC2(CC(c3cccc(NC(=O)[C@H]4CCC(=O)N4)c3)=NO2)CN1C(=O)c1ccccc1 (stereo partly drawn)	20.1*	25.7*
CCc1ccc(CNCC(=O)N2CCC3(CC2)OCCO3)s1	-1.8	.
C=CCN1C(=O)[C@H](CC(=O)NCC23CC4CC(CC(C4)C2)C3)[C@@]2(C(=O)OCC)CCCC=C12	5.7	.
Cc1ccc(OCCN2C(=O)C(=O)c3cc(C)ccc32)cc1	11.7*	5.2
C[C@H]1[C@@H](OC(=O)NCCc2c[nH]c3ccccc23)CC[C@@]23CCCN2C(=O)CCC[C@@H]13	-7.3	.
Nc1ccc2nc(-c3ccc(N)c(Cl)c3)[nH]c2c1	13.2*	6.3
